M1 ag: human M1 muscarinic receptor agonism. CHO-K1 hM1, Fluo-8 calcium fluorescence, agonist mode; 0% DMSO, 100% acetylcholine EC100. hit rate 0.33% among 360,000. P11229. activation, % at 3 µM;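 active means activation above the run's mean compound activation plus 3 SD, cut at about 16% in these data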;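 further: peak over basal fluorescence ratio within a 140 s kinetic read after compound addition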
Target sequence (P11229 whole entry, looked up): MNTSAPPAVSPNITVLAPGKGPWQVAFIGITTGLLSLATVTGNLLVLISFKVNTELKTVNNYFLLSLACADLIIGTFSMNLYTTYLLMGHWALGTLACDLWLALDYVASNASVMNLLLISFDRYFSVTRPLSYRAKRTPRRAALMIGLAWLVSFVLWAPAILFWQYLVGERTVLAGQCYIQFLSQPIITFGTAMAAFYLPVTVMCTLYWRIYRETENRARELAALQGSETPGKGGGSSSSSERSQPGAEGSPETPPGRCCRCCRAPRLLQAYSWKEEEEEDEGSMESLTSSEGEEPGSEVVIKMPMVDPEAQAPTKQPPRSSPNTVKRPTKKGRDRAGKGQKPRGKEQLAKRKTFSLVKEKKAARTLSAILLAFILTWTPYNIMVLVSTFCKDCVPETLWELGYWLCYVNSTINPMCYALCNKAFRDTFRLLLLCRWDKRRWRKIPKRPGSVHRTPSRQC
CHO-K1 Ca antag: counter-screen for M1 antagonists: effect in parental CHO-K1 cells; ATP-induced calcium, Fluo-8 fluorescence; inhibition, % at 3 µM; hit rate 0.6% among 360,000;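 active means inhibition above a per-plate cutoff, the plate's mean sample inhibition plus 3 SD, cut at about 24% in these data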
M1 PAM: positive allosteric modulators of human M1 muscarinic receptor; P11229; CHO-K1 hM1, Fluo-8 calcium fluorescence, ACh EC20; 0% = ACh EC20, 100% = maximal ACh; activation, % at 3 µM; hit rate 0.088% among 360,000; AID 588819; in the data active means activation above about 19%, passing the limit was not always enough
CHO-K1 Ca PAM: counter-screen for M1 PAMs: effect in parental CHO-K1 cells | ATP EC20, Fluo-8 calcium fluorescence; 0% at ATP EC20, 100% at ATP max | hit rate 0.02% among 360,000 | activation, % at 3 µM;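 active means activation above the run cutoff, the mean activation of all test compounds plus 3 SD, cut at about 40% in these data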;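 further: peak over basal fluorescence ratio in a 140 s read after ATP addition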
CHRM1 antagonist: antagonists of human M1 muscarinic receptor; P11229; hit rate 1.3% among 360,000; inhibition, % at 3 µM; CHO-K1 hM1, Fluo-8 calcium fluorescence, ACh EC80 antagonist;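 active means percent inhibition above its own plate's cutoff, namely the mean of that plate's compound wells plus 3 SD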;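 further: peak over basal fluorescence ratio during 140 s after agonist addition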
CHO-K1 Ca ag: M1 agonist counterscreen hit in parental CHO-K1 cells; hit rate 0.48% among 360,000; activation, % at 3 µM; Fluo-8 calcium fluorescence; scaled to maximal ATP response, vehicle zero; in the data active means activation above about 15%;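 further: untransfected CHO-K1 host cells lacking M1 receptor as counterscreen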
Of the large screens only hits and unclear results are named; the others gave an inactive call. The list is not random: actives were taken first. Their share in the collection is about 2.4%.

O=C(Nc1cccc(NC(=O)c2ccc(F)cc2)c1)c1ccc(F)cc1	none
CCN(CC)C(=O)C1=C(C)N(CCCOC)C(=O)C(CC(=O)NC2CCCCC2)C1 (configuration not stated)	none
NC(=O)c1ccc[n+](CCC[n+]2cccc(C(N)=O)c2)c1	none
Cc1ccc(C2(c3noc(CN(C)Cc4ccccn4)n3)CCCC2)cc1	CHRM1 antagonist 38
COc1ccc(C(=O)c2[nH]c(N)c(C(=O)NCCc3c[nH]c4ccccc34)c2-c2ccccc2Br)cc1	none (no result: M1 ag, M1 PAM, CHRM1 antagonist)
CC1CCCN(CCSc2ccc(Cl)cc2)C1 (configuration not stated)	CHRM1 antagonist 37
CCOC(=O)c1sc(S(C)(=O)=O)c2c1CCc1conc1-2	CHO-K1 Ca antag 36
CC(C)(C)Nc1c([N+](=O)[O-])c(=O)sc2ccccc12	none
O=C(c1cccs1)N1C[C@H](O)[C@@H](n2cc(C3CC3)nn2)C[C@@H]1c1ccccc1	none
Cc1cc(SCC(=O)OCC(=O)N(C)C2CCS(=O)(=O)C2)c(C)cc1Br (configuration not stated)	CHO-K1 Ca ag 15.8
O=c1c2cc(NC(=S)NCCN3CCCCCC3)ccc2nc2n1CCCCC2	none
COc1cccc(CCN2CCC(CNS(=O)(=O)c3cc(-c4cc(C)no4)ccc3OC)CC2)c1	CHRM1 antagonist 37
COC(=O)c1cc([N+](=O)[O-])c(-n2ccnc2)c([N+](=O)[O-])c1	none
Cn1c(=O)cc2c3c(c(N4CCCCC4)ccc31)C(=O)c1ccccc1-2	none
O=C(/C(=C/O)N=Nc1ccccc1)c1ccncc1	CHO-K1 Ca ag 23
Cc1ccc(C(C)C)c(OCC(O)CN(C)Cc2ccccc2)c1 (configuration not stated)	none
COc1ccc2cc(S(=O)(=O)N3CCCCCC3)ccc2c1	none
CN(C)Cc1ccc(F)cc1Sc1ccc(Cl)cc1Cl	CHRM1 antagonist 52
Cc1ccccc1OCCC(=O)OCC(=O)c1c(N)n(CC(C)C)c(=O)n(C)c1=O	CHO-K1 Ca antag 24.1, CHRM1 antagonist 38.0, CHO-K1 Ca ag 15.2
O=C(Nc1cccc(S(=O)(=O)Nc2ccc(Cl)cc2)c1)c1ccc(Cl)nc1	CHO-K1 Ca antag 28, CHRM1 antagonist 29
Cc1cccc(OCC(=O)Nc2ccc3c(c2)nc(CCN2CCN(c4ccccn4)CC2)n3C)c1	CHRM1 antagonist 88
CCCOC(=O)C1=C(C)NC2=C(C(=O)CCC2)C1c1ccc(N(C)C)cc1 (configuration not stated)	CHRM1 antagonist 26
CN1C[C@@H]2[C@@H]3C(=O)N(Cc4ccccc4)C(=O)[C@@H]3[C@](Cc3ccccc3)(C1=O)N2C(=O)c1ccc(Br)cc1	none
CCOC(=O)c1c(NC(=S)N2CCN(C)CC2)sc2c1CCN(C(=O)OCC)C2	M1 ag 22.5
CS(=O)(=O)Nc1cccc(NC(=O)c2cccc3c(-c4cccc(C(N)=O)c4)coc23)c1	CHRM1 antagonist 31
COCCN(C(=O)CCl)C(C(=O)NC1CCCCC1)c1ccccc1C (configuration not stated)	none
O=C(COC(=O)c1ccc(F)cc1F)NCCNC(=O)COC(=O)c1ccc(F)cc1F	none
Cc1sc2ncnc(N3CCC(C(=O)N(C)CC(=O)Nc4ccccc4Br)CC3)c2c1C	CHRM1 antagonist 35
Cc1ccc(N(CC(=O)NC(C)(C)C)C(=O)CNC(=O)c2cccs2)cc1C	none
CCc1ccc(C(C)NC(=S)NCc2ccc(F)cc2)cc1 (configuration not stated)	CHRM1 antagonist 40
O=C(COC(=O)CCc1nc2ccccc2c(=O)[nH]1)Nc1ccccc1Cl	none
CN(CC(=O)NC1CCN(Cc2ccccc2)CC1)S(=O)(=O)c1ccc(Cl)cc1	none
Cc1c(CCOC(=O)c2ccc(Cl)cc2Cl)sc[n+]1CC(=O)c1ccccc1	CHRM1 antagonist 95

From PubChem BioAssay
